# Measured values taken from PubChem BioAssay (EPA / NIEHS).
# Activity calls are given as the source filed them. The calls were made as follows: active = hit-call score of the fitted dose curve at least 0.9, where 1 is the maximum; inactive = score below 0.9.
# Molecular target: CCAAT/enhancer-binding protein beta (Homo sapiens) (UniProt P17676)
# Assay: ATG_C_EBP_CIS: Attagene CIS-FACTORIAL HepG2 Assay for human CCAAT/Enhancer Binding Protein (C/EBP) beta (AID 2282927)
# Details: HepG2 Attagene cis-factorial transcription factor reporter; actives raise or lower the signal
# Protocol: ATG_CIS is a cell-based, multiplexed-readout assay that uses HepG2, a human liver cell line, with measurements taken at 24 hours after chemical dosing in a 24-well plate.ATG_C_EBP_CIS is one of 52 assay component(s) measured or calculated from the ATG_CIS assay. It is designed to make measurements of mRNA induction, a form of inducible reporter, as detected with fluorescence intensity signals by Reverse transcription polymerase chain reaction (RT-PCR) and Capillary electrophoresis technology.Data from the assay component ATG_C_EBP_CIS was analyzed into 1 assay endpoint. This assay endpoint, ATG_C_EBP_CIS, was analyzed with bidirectional fitting relative to DMSO as the negative control and baseline of activity. Using a type of inducible reporter, measures of mRNA for gain or loss-of-signal activity can be used to understand the reporter gene at the transcription factor-level as they relate to the gene CEBPB. Furthermore, this assay endpoint can be referred to as a primary readout, because this assay has produced multiple assay endpoints where this one serves a reporter gene function. To generalize the intended target to other relatable targets, this assay endpoint is annotated to the dna binding intended target family, where the subfamily is basic leucine zipper.
# Human liver HepG2 cells are transiently transfected with multiple reporter transcription units (MRTUs) in 6-well plates using FuGene 6 reagent (Roche; 3 ml FuGene/1 mg DNA). The MRTU constructs are regulated by a cis-regulating element (promoter). […] A major difference between the CIS and TRANS system is that in CIS activities of endogenous TFs are measured, whereas the TRANS assay evaluates changes in activities of exogenous, chimeric NR-Gal4 proteins. […] At the end of 24 hour incubation, total RNA was isolated using TriZol reagent (Invitrogen). The isolated RNA is then reverse-transcribed using oligo(dT) primer and Mo-MLV reverse transcriptase (Invitrogen) with DNAse I (Ambion) treatment for 30 min. The one-tenth of the produced cDNA was amplified by PCR using Taq DNA polymerase (Invitrogen) and two reporter sequence-specific primers. The PCR products were fluorescently labeled by primer extension with 6-arboxyfluorescein (6-FAM) 5'-labeled reporter sequence-specific primer (2 min at 95 C, 20 s at 68 C and 10 min at 72 C) and these products were digested with 5U of HpaI (New England Biolabs) for 2h at 37 C. The fragments were purified using Qiaquick PCR columns (Qiagen), analyzed on an ABI 3130xL genetic analyzer (Applied Biosystems) with peak positions identified by using a set of X-rhodamine (ROX)-labeled MapMarker1000 molecular weight standards (BioVentures). The raw capillary electrophoresis data was processed using Attagraph software (Attagene).
# CCAAT/enhancer-binding protein beta (Homo sapiens), sequence (P17676 whole entry, looked up): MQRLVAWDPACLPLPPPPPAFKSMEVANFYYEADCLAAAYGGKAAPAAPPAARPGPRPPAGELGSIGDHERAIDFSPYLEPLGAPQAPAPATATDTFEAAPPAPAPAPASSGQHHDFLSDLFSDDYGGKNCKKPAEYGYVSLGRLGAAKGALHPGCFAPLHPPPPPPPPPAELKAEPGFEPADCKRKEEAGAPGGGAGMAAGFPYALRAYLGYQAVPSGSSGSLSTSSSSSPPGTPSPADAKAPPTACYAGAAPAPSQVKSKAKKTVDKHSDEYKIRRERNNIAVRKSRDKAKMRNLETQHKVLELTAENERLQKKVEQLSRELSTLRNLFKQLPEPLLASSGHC
Compound,outcome,AC50
COc1cc(C=O)ccc1O,inactive,–
CCOc1ccc2c(c1)C(C)=CC(C)(C)N2,inactive,–
CNCc1cc(F)ccc1Oc1ccc(Cl)c(Cl)c1,inactive,–
CC(=O)OC/C=C(\C)CCC=C(C)C,inactive,–
C=CCc1ccc(O)c(OC)c1,inactive,–
Nc1ccc2c(c1)C(=O)c1ccccc1C2=O,inactive,–
O=C(N[C@@H](Cc1ccccc1)[C@@H](O)C(=O)N1C[C@@H](O)[C@@H](O)C1)c1cc2cc(Cl)ccc2[nH]1,inactive,–
Nc1ccc(S(=O)(=O)c2ccc(N)cc2)cc1,inactive,–
COc1cc(/C=C/C(=O)CC(=O)/C=C/c2ccc(O)c(OC)c2)ccc1O,inactive,–
CCCCCCCCCCCC(=O)OC,inactive,–
O=c1[nH]cc(F)c(=O)[nH]1,inactive,–
CCNc1cccc(C)c1,inactive,–
CC(=O)C(C)=CC1C(C)=CCCC1(C)C (stereo not given),inactive,–
CC(=O)OCCOCCOCCOC(C)=O,inactive,–
Nc1ccccc1N,–,54.2 µM (active)
NS(=O)(=O)c1cc2c(cc1Cl)NCNS2(=O)=O,inactive,–
Cc1oc(-c2ccccc2)nc1CCOc1cccc2c1ccn2CCC(=O)O,inactive,–
CCc1c(C(=O)NN2CCCCC2)nn(-c2ccc(Cl)cc2Cl)c1-c1ccc(Br)cc1,inactive,–
COc1ccc(C)cc1N,inactive,–
CC1(C)NC(=O)NC1=O,inactive,–

Compound,outcome,AC50
CCCCOC(=O)CCCCCCCCC(=O)OCCCC,inactive,–
OC[C@@H](O)[C@@H](O)[C@H](O)[C@H](O)CO,inactive,–
Cc1cccc(C)c1O,inactive,–
CCCCC(CC)COC(=O)CC(C(=O)OCC(CC)CCCC)S(=O)(=O)O (stereo not given),inactive,–
CCCCc1ccc2c(n1)[C@@H](c1ccc(OC)cc1C[C@H](C)C(=O)O)[C@H](C(=O)O)[C@H]2c1ccc2c(c1)OCO2,inactive,–
Cc1ccccc1Cl,inactive,–
COc1ccc(S(=O)(=O)N2C(=O)[C@@](c3ccccc3OC)(N3C[C@H](O)C[C@H]3C(=O)N(C)C)c3cc(Cl)ccc32)c(OC)c1,inactive,–
NCC1(Cc2noc(=O)[nH]2)CCCCC1,inactive,–
FC(F)(F)C(F)(F)C(F)(F)C(F)(F)C(F)(F)C(F)(F)CCI,inactive,–
CCCCCCCCCCO,inactive,–
O=C(O)Cc1ccccc1Nc1c(Cl)cccc1Cl,inactive,–
Oc1ccc2ccccc2c1N=Nc1ccccc1,inactive,–
NCCO,inactive,–
CCCCCCCCCCC,inactive,–
c1cc(-c2ccncc2)ccn1,inactive,–
CCOC(=O)CCC(=O)OCC,inactive,–
Cc1cccc(Nc2cc(Cl)nc(SCC(=O)O)n2)c1C,inactive,–
Cc1ccc(N(C)C)cc1,inactive,–
CC(CO)OC(C)CO (stereo not given) (tested in a mixture with another compound),inactive,–
CCCc1cc(=O)[nH]c(=S)[nH]1,inactive,–
